# In PubChem BioAssay AID720650 (Broad Institute, 2013):
# Values without a mark were called inactive. The source made the active and inactive calls. The rule behind the calls is not given here.
# Experiment: Biochemical counterscreen for C difficile toxins, absence of UDPG, inhibitor dose response (AID 720650)
# Settings: series mostly up to 19.5 µM; activity change, negative = inhibition: at the top concentration
SMILES,"activity change, negative = inhibition [%]",AC50
Cc1ccc(S(=O)(=O)/N=C(/Nc2cccc(O)c2)c2ccccc2)cc1,-15.3,
O=c1c2oc3nc4c(cc3c2ncn1CCCc1ccccc1)CCCC4,-4.58,
CN(C)CC(=O)N1CC[C@@H]2[C@H]1c1cc(-c3ccccc3)ccc1N(C)[C@H]2CO,,14.1 µM (active)
COCC(=O)N1CC[C@@H]2[C@H]1c1cc(-c3ccc(F)cc3)ccc1N(C)[C@H]2CO,,7.2 µM (active)
Cn1cc(S(=O)(=O)CC(=O)N2CCCc3ccccc32)c2ccccc21,-8.72,
CC12CCC(=O)N1C(C(=O)OCc1c(Cl)cccc1Cl)CS2 (stereo not drawn),-9.04,
Cn1c(=O)c2c([nH]c(=S)n2Cc2ccc(Cl)cc2)n(C)c1=O,-22.4,
CN(c1ccc(O)cc1)c1nc(-c2cccnc2)cs1,15,
Cc1nc2ccccn2c1-c1ccnn1S(=O)(=O)c1ccc(F)cc1,-14.9,
CC1(C)Cc2c(sc3ncn4c(=S)[nH]nc4c23)CO1,,13.9 µM (active)
Cc1ccc2nc(-c3ccc4c(c3)OCCO4)cn2c1,,12.4 µM (active)
Cc1ccc(C(=O)NC(=O)OCCn2c(C)cnc2[N+](=O)[O-])cc1,0.194,
Cc1nc2ccccc2nc1OCC(=O)Nc1ccc(F)cc1,-2.47,
CCOC(=O)Nc1ccc(OC(=O)Oc2ccc(NC(=O)OCC)cc2)cc1,,> 39 µM
O=c1c([N+](=O)[O-])cccn1Cc1ccc(F)cc1Cl,-8.58,
Cc1ccc(/C=C/c2onc(C)c2S(=O)(=O)N2CCC(C(=O)N3CCCCC3)CC2)cc1,-13.5,
COc1cc(C=C2CN(C)C(=O)C2=O)ccc1O,-5.77,
Cc1ccc(-c2cc(C(=O)NNC(=O)c3csc(N4CCOCC4)n3)c3ccccc3n2)cc1,8.62,
CC(C)(C)c1cc(Cl)c(O)c(NC(=S)NC(=O)c2cccnc2)c1,10.9,

SMILES,"activity change, negative = inhibition [%]",AC50
Cc1ccc2c(c1)-c1c(cnn1CC(=O)NC(C)CCc1ccco1)CO2 (stereo not drawn),-12.6,
CCCCn1c(CN2CCN(C(=O)c3ccco3)CC2)nc2c1c(=O)n(C)c(=O)n2C,-3.65,
CCOC(=O)Cn1c(C(F)(F)F)nc2nc(Cl)c(Cl)nc21,-4.43,
CCc1ccccc1NC(=O)CN1CCN(CC(=O)NCc2ccc(Cl)cc2)CC1,5.72,
CC(Oc1ccc(Cl)cc1Cl)C(=O)Nc1ccc(O)cc1 (stereo not drawn),,12.9 µM (active)
O=C(O)C1CCC(CN(Cc2cccc(Br)c2)C(=S)Nc2ccccc2F)CC1 (stereo not drawn),-3.31,
Cc1cc(C(=O)NNc2ccc(C)c(C)c2)no1,,0.287 µM (active)
Cc1ccc(/C=N/NC(=O)c2cccc(S(=O)(=O)Nc3ccccc3Cl)c2)o1,-6.39,
Cc1ccc(NNC(=O)C2CCC2)cc1C,,0.386 µM (active)
CN(C)CCNc1cccc2sc3ccc(O)cc3c(=O)c12,,4.36 µM (active)
O=C(NCc1nnc2c(C(F)(F)F)cc(Cl)cn12)c1cccnc1,-5.93,
O=[N+]([O-])c1cc(Br)ccc1NS(=O)(=O)c1ccccc1,,> 39 µM
COc1ccc(NS(=O)(=O)c2cc(N=Nc3c(O)[nH]c(=O)[nH]c3=O)ccc2Cl)cc1,-5.06,
Clc1ccc(/C=C/c2ncc[nH]2)c(Cl)c1,-10.7,
COc1ccc(/C=C2/C(=O)C(C)(C(C)C)CCC2C)cc1 (stereo not drawn),8.31,
Cc1ccc(C2=NS(=O)(=O)N(C)C(C(=O)NCc3ccc(F)cc3)=C2)cc1,6.63,
COC(=O)c1ccc(C23CC4(C2)[C@H](CN(Cc2ccc(C(F)(F)F)cc2)[C@@H]4c2ccccc2)C3c2ccc(Cl)nc2)cc1 (stereo partly drawn),-0.958,
CCOC(=O)c1ccc(NC(=O)Oc2cc(C)c(Cl)cc2C(C)C)cc1,-0.216,
CCOC(=O)c1nnn(-c2nonc2N)c1-c1ccc(F)cc1,-4.63,
